Experimental findings from PubChem BioAssay (Tox21) are described below.

SMILES strings stand for the structures. Where “and” joins values, the source holds several entries; their conditions need not be identical. Equal entries are not always repeated. A number with no mark means an inactive call. Inconclusive results are not listed. Calls of active or inactive are those of the source. The call rests on the fitted dose curve; in most records, active means well fitted curve in the direction sought with a large enough effect in the repeat runs; inconclusive means weak or mixed curves; inactive means no such curve, though single readings can be large; an effect the other way counts as inactive or inconclusive.

Assay [1] can be described thus: qHTS RealTime-Glo MT Cell Viability Assay in HEK293 cells - 16 hour (AID 1224872). Further: nearly all actives have a fitted effect of over 50% in size. Further: potency means the concentration at half of the fitted maximal effect. On activity change, negative = cytotoxicity: top concentration of the series differs between compounds. The procedure, abridged: (§1)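 Nonlytic real-time viability readout: viable cells convert prosubstrate to NanoLuc substrate, giving luminescence proportional to live cell number. HEK293, 600 cells/well, compound added after 5 h, continuous culture at 37 C.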
Assay [2] is described as follows: qHTS RealTime-Glo MT Cell Viability Assay in HepG2 cells - 8 hour (AID 1224873). Further: nearly all actives have a fitted effect of over 55% in size. Further: potency means the concentration at half of the fitted maximal effect. An outline of the steps:
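HepG2 cells mixed with RealTime-Glo MT reagents (NanoLuc plus cell-permeant prosubstrate) were seeded at 600 cells/well, incubated 5 h at 37 C/5% CO2, then pinned with compounds in DMSO; nonlytic luminescence tracked viability during 40 h treatment.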
A general note: Quantitative high-throughput screening tests each substance at several concentrations.

A short description of assay [3]: A CellTox Green Cytotoxicity Assay to monitor cytotoxicity in HEK293 cells - 24 hour (AID 1224875). Further: nearly all actives have a fitted effect of over 45% in size. Further: potency means the concentration at half of the fitted maximal effect. On activity change: series mostly up to about 77 µM. An outline of the steps: (§2)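 Dead-cell fluorescence measured kinetically: asymmetric cyanine dye, HEK293, 600 cells/well, 5 h settle, 23 nL cpd/DMSO, 37 C, reads 0–40 h every 8 h.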
A short description of assay [4]: A CellTox Green Cytotoxicity Assay to monitor cytotoxicity in HepG2 cells - 16 hour (AID 1224876). Further: nearly all actives have a fitted effect of over 45% in size. Further: potency means the concentration at half of the fitted maximal effect. The procedure, abridged: (§3)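 First, HepG2 cells (600/well) mixed with reagent were plated; second, after 5 h at 37 C they received compounds via pintool; third, fluorescence was measured at 0 h through 40 h at 8 h intervals.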
The nature of assay [5]: qHTS RealTime-Glo MT Cell Viability Assay in HepG2 cells - 32 hour (AID 1224877). Further: nearly all actives have a fitted effect of over 55% in size. Further: potency means the concentration at half of the fitted maximal effect. The procedure, abridged: (§4)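 Luminescence read-out: viable HepG2 cells reduce a prosubstrate to a NanoLuc substrate, giving a signal proportional to live cell number. Reads taken at 0, 8, 16, 24, 32 and 40 h of compound exposure at 37 C.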
Assay [6] in a line: A CellTox Green Cytotoxicity Assay to monitor cytotoxicity in HepG2 cells - 24 hour (AID 1224878). Further: nearly all actives have a fitted effect of over 45% in size. Further: potency means the concentration at half of the fitted maximal effect. An outline of the steps: as §3
Assay [7] in a line: A CellTox Green Cytotoxicity Assay to monitor cytotoxicity in HepG2 cells - 40 hour (AID 1224879). Further: nearly all actives have a fitted effect of over 40% in size. Further: potency means the concentration at half of the fitted maximal effect. The procedure, abridged:
as §3

A short description of assay [8]: qHTS RealTime-Glo MT Cell Viability Assay in HEK293 cells - 0 hour (AID 1224880). Further: top concentration of the series differs between compounds; nearly all actives have a fitted effect of over 45% in size. The procedure, abridged:
(§5)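 600 HEK293 cells per well, dispensed already mixed with RealTime-Glo MT reagents. Compound dosing came 5 h later. The same wells were read for luminescence at 0, 8, 16, 24, 32 and 40 h of exposure at 37 C.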

Assay [9] can be described thus: A CellTox Green Cytotoxicity Assay to monitor cytotoxicity in HepG2 cells - 0 hour (AID 1224882). Further: nearly all actives have a fitted effect of over 35% in size. Further: potency means the concentration at half of the fitted maximal effect. The procedure, abridged: as §3
The nature of assay [10]: A CellTox Green Cytotoxicity Assay to monitor cytotoxicity in HepG2 cells - 32 hour (AID 1224883). Further: nearly all actives have a fitted effect of over 50% in size. Further: potency means the concentration at half of the fitted maximal effect. The procedure, abridged:
as §3

Assay [11] is described as follows: A CellTox Green Cytotoxicity Assay to monitor cytotoxicity in HEK293 cells - 8 hour (AID 1224884). Further: nearly all actives have a fitted effect of over 35% in size. Further: potency means the concentration at half of the fitted maximal effect. An outline of the steps:
as §2

Assay [12] is described as follows: qHTS RealTime-Glo MT Cell Viability Assay in HepG2 cells - 16 hour (AID 1224885). Further: nearly all actives have a fitted effect of over 50% in size. Further: potency means the concentration at half of the fitted maximal effect. An outline of the steps:
as §4

The nature of assay [13]: qHTS RealTime-Glo MT Cell Viability Assay in HEK293 cells - 24 hour (AID 1224886). Further: nearly all actives have a fitted effect of over 50% in size. Further: potency means the concentration at half of the fitted maximal effect. On activity change, negative = cytotoxicity: top concentration of the series differs between compounds. The procedure, abridged:
as §1

Assay [14] is described as follows: qHTS RealTime-Glo MT Cell Viability Assay in HEK293 cells - 8 hour (AID 1224887). Further: nearly all actives have a fitted effect of over 50% in size. Further: potency means the concentration at half of the fitted maximal effect. On activity change, negative = cytotoxicity: top concentration of the series differs between compounds. The procedure, abridged:
as §5

Assay [15] can be described thus: A CellTox Green Cytotoxicity Assay to monitor cytotoxicity in HEK293 cells - 16 hour (AID 1224888). Further: nearly all actives have a fitted effect of over 35% in size. Further: potency means the concentration at half of the fitted maximal effect. An outline of the steps:
as §2

Assay [16] is described as follows: qHTS RealTime-Glo MT Cell Viability Assay in HepG2 cells - 0 hour (AID 1224889). Further: nearly all actives have a fitted effect of over 50% in size. The procedure, abridged: as §4
A short description of assay [17]: A CellTox Green Cytotoxicity Assay to monitor cytotoxicity in HepG2 cells - 8 hour (AID 1224890). Further: nearly all actives have a fitted effect of over 45% in size. Further: potency means the concentration at half of the fitted maximal effect. The procedure, abridged:
as §3

Assay [18] in a line: A CellTox Green Cytotoxicity Assay to monitor cytotoxicity in HEK293 cells - 32 hour (AID 1224881). Further: nearly all actives have a fitted effect of over 40% in size. Further: potency means the concentration at half of the fitted maximal effect. An outline of the steps:
as §2

Assay [19] can be described thus: qHTS assay to identify small molecule antagonists of the estrogen receptor alpha (ER-alpha) signaling pathway using the BG1 cell line in the presence of 0.1 nM 17-beta-estradiol - cell viability counter screen (AID 1259241). Further: nearly all actives have a fitted effect of over 40% in size. Further: potency means the concentration at half of the fitted maximal effect. An outline of the steps: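 In this screen, hormone-deprived VM7Luc4E2 cells were seeded at 4,000 per well, dosed with compound and 0.1 nM estradiol final, and incubated 22 hr at 37C and 5% CO2; fluorogenic live-cell protease signal reported viability.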

Assay [20] can be described thus: qHTS RealTime-Glo MT Cell Viability Assay in HEK293 cells - 40 hour (AID 1224874). Further: nearly all actives have a fitted effect of over 50% in size. Further: potency means the concentration at half of the fitted maximal effect. Conditions: RealTime-Glo luminescence; max response: hits give low values. The procedure, abridged:
as §5
On the % scale 0 is the no-effect control and ±100 the full control effect.

With `O=Cc1ccc(F)cc1`, the Potency result in [1], in [2], in [3], in assay [4], in assay [5] and in [6] was “inactive” each time. The Potency result in assay [7], in [8], in [9], in [10], in [11] and in assay [12] was “inactive” in each case. The Potency entry in [13], in assay [14], in [15], in assay [16] and in assay [17] was “inactive” in each case.
As to `c1cc2c3c(c1)ccc1cccc(c13)C2`, the Potency result in assay [1], in assay [2], in assay [4], in [5], in [6] and in assay [7] was “inactive” in each case. The Potency result in assay [8], in assay [10], in assay [12], in assay [13], in assay [14] and in assay [16] was “inactive” throughout. Also, the Potency entry in [17] and in assay [19] was “inactive” throughout. Moreover, the Potency in assay [3] was 56.1 µM (active); in assay [18] it was 50 µM (active); in [11], 56.1 µM (active).
Regarding `Cc1ccc2ccc3cccc4ccc1c2c34`, the Potency result in assay [1], in [2], in assay [3], in assay [4], in assay [5] and in assay [6] was “inactive” throughout. In addition, the Potency result in assay [7], in assay [8], in assay [18], in assay [9], in [10] and in assay [11] was “inactive” in each case. Also, the Potency result in assay [12], in [14], in assay [15], in assay [16], in assay [17] and in assay [19] was “inactive” throughout.
On to `CN(C)c1ccc(N=NS(=O)(=O)O)cc1`, for which the Potency in assay [1] is 14.5 µM (active); in [14], 34.5 µM (active). Also, in assay [20], the max response is -17.2%. The Potency entry in assay [3], in [4], in [5], in [6], in assay [7] and in assay [8] was “inactive” each time. The Potency entry in [18], in assay [9], in assay [10], in assay [11], in [15] and in [17] was “inactive” in each case.
For `Cc1c(C)n(Cc2ccccc2)c2ccc(C(=O)OCCN(C)C)cc12`, the Potency result in assay [1], in [2], in assay [8], in assay [9], in assay [11] and in assay [14] was “inactive” each time. Besides, the Potency entry in assay [15], in assay [16] and in assay [19] was “inactive” each time. Besides, the Potency in assay [4], in [5], in [6], in assay [7] and in assay [10] was 23.9 µM (active) throughout.
As to `C[Si](C)(C)Cl`, the Potency entry in [1], in assay [2], in assay [3], in assay [5], in [6] and in assay [7] was “inactive” throughout. For the same compound, the Potency entry in assay [8], in [18], in assay [9], in assay [10], in [11] and in assay [12] was “inactive” in each case. Moreover, the Potency entry in assay [13], in assay [14], in assay [16], in assay [17] and in [19] was “inactive” in each case.
As to `CCc1ccc(O)c(C(C)(C)C)c1`, the Potency entry in assay [1], in assay [5], in assay [8], in [9], in assay [11] and in assay [13] was “inactive” in each case. In addition, the Potency result in assay [14], in [15], in assay [16] and in [19] was “inactive” each time. For the same compound, in [20], the max response was -13.3%. The Potency in assay [3] was 43.6 µM (active); in [6], 38.9 µM (active); in assay [7], 38.9 µM (active); in assay [18], 38.9 µM (active); in [10], 38.9 µM (active); in assay [17], 43.6 µM (active).
As to `Cc1cccc(C)c1NC(=O)CN1CCN(CCCC(c2ccc(F)cc2)c2ccc(F)cc2)CC1`, the Potency in assay [1] was 10.7 µM (active); in assay [20] it was 10.7 µM (active); in [4] it was 26.8 µM (active); in assay [5] it was 23.9 µM (active); in assay [6], 23.9 µM (active); in assay [7], 23.9 µM (active). The results for the Potency in assay [10], in assay [12] and in assay [14] were 23.9 µM (active), 21.3 µM (active) and 10.7 µM (active), respectively. Further, the Potency entry in assay [8], in assay [9], in assay [11], in [16] and in assay [19] was “inactive” in each case.
For `CCN(CC)c1ccc(N)cc1`, the Potency was 22.5 µM (active) in assay [1]; 17.8 µM (active) in assay [20]; 50.3 µM (active) in assay [7]; 50.3 µM (active) in [12]; 22.5 µM (active) in assay [13]; 20 µM (active) in assay [14]. Further, the Potency in [19] is 17.7 µM (active). The Potency entry in [3], in assay [4], in [8], in assay [9], in [11] and in assay [15] was “inactive” throughout. In addition, the Potency entry in assay [16] and in assay [17] was “inactive” throughout.
For the compound `CCC(C)c1ccccc1` (configuration not stated), the Potency result in assay [2], in [3], in [4], in assay [5], in assay [6] and in assay [7] was “inactive” each time. In addition, the Potency result in assay [8], in assay [18], in assay [9], in [10], in [11] and in assay [12] was “inactive” each time. The Potency result in assay [13], in assay [14], in [16], in assay [17] and in [19] was “inactive” in each case. Besides, in assay [20], the max response is 6.63%.
Regarding `CCN=c1cc2oc3cc(NCC)c(C)cc3c(-c3ccccc3C(=O)OCC)c-2cc1C`, the Potency is 24.5 µM (active) and 21.9 µM (active) in assay [2]; 614 nM (active) and 550 nM (active) in assay [20]; 12.3 µM (active) and 11 µM (active) in assay [3]; 10.9 µM (active) and 6.17 µM (active) in [4]; 43.5 µM (active) and 21.9 µM (active) in [5]; 19.4 µM (active) and 5.49 µM (active) in assay [6]. In addition, the Potency was 21.8 µM (active) and 6.17 µM (active) in assay [7]; 10.9 µM (active) and 11 µM (active) in assay [18]; 6.89 µM (active) and 6.17 µM (active) in [9]; 21.8 µM (active) in [10]; 10.9 µM (active) and 9.77 µM (active) in assay [11]; 43.5 µM (active) and 24.5 µM (active) in [12]. Besides, the Potency in assay [13] is 2.45 µM (active) and 1.74 µM (active); in [14] it was 17.3 µM (active) and 17.4 µM (active); in assay [15], 10.9 µM (active) and 11 µM (active); in [17], 21.8 µM (active) and 6.92 µM (active); in assay [19], 8.6 µM (active) and 10.9 µM (active). The Potency result in assay [8] is “inactive”.
Turning to `COc1cc(C(C)C)c2c(c1)S(=O)(=O)N(COc1cc(=O)n3cccc(OCCN4CCCCC4)c3n1)C2=O`, the activity change, negative = cytotoxicity in [1] was 3.24% [at 15.8 µM]; in [8] it was -4.74% [at 15.8 µM]; in assay [16], -4.58% [at 15.8 µM]; in [19] it was -4.33% [at 19 µM]. The activity change was 0.172% [at 15.8 µM, hits give high values] in assay [3] and 2.2% [at 15.8 µM, hits give high values] in [15]. Moreover, the cytotoxicity increase in [4] was 19.8% [at 15.8 µM]; in [18], 5.59% [at 15.8 µM]; in [11], -6.14% [at 15.8 µM]; in [17], 14.9% [at 15.8 µM]. For the same compound, the activity change, negative = cytotoxic in [5] was -2.94% [at 15.8 µM]; in [12], -16.4% [at 15.8 µM]. Besides, the cytotoxicity in [9] is 2.15% [at 15.8 µM].
For the compound `C=CC(C)C#N` (configuration not stated), the Potency result in assay [2], in [3], in [4], in [5], in [6] and in assay [7] was “inactive” each time. Besides, the Potency entry in assay [8], in [18], in assay [9], in assay [10], in assay [11] and in assay [12] was “inactive” in each case. Further, the Potency result in [13], in assay [14], in [15], in assay [16], in assay [17] and in assay [19] was “inactive” throughout. Further, the max response in assay [20] was 11.1%.
